According to article PMC12864922, “TDP-43 directly inhibits mRNA accumulation in neurites through modulation of mRNA stability”:
The full ranking holds about 9,900 sequences; the median of “r (bound/input frequency ratio)” is about 0.7, and the highest 2% start at about 6.5. What follows is part of a selection rich in the highest values, with near analogues and random picks from the rest.

B1: ENSMUSG00000029028.98|Lrrc47 (ssRNA)
RNA: GGGAGUUCUACAGUCCGACGAUCGCUUCGAUAUCCGCAUGCUAUGUGGGUGUGCUGUAGAUUCUGUGUAACUGGUUCUUUGCUGUUUCUCUGGGUGUUUUAAGGUGUCUGCUUUUGUCCAGGUGACUGUGGUAAUGUGAGUUUGCAUCAUCAUCAUAGCUCCAAUGUGACUCUCCUGUCUCCUGUCCUCAUGGAUCACUCAGUAACUGCUGGGGAUGUUCUGAAUCAUGUGGCCUGUGGCCGUGCUGGAGAGUCAGGUUGAACGCAGGCAUUCUAUUGAACAGUAUUUAUUUUUCUACAACAUCUCUUGCGGUCGCACUAGUGUGGAAUUCUCGGGUGUCAAGG
B2: ENSMUSG00000090935.301|Synj2bp|248:252 (ssRNA)
RNA: GGGAGUUCUACAGUCCGACGAUCGCUUCGAUAUCCGCAUGCUAGCCUUAGUUGCUAUUUUACAGUACUGUUAAAGGAUCCAUUGGCAUGGGAUGGGAAGCAGCAGGGCCCAAUCAACCAUCAAGACAUCUGAAAAAGAUCAUGUCUCAAGGUGGCACUUGAGCCUUCAAAACUGCUUAACAAUUCUCAGUUUCUAGUGUCAGACAAAAAGCCUAAGGGAAGGAACUGCCCUCCUGGUAGGAUGGACCUGAAUCAGCCUGCUUCUGACUGAGUUAGGAUGAGAAGGCAUUGCAUACGGUUUUCUCUCUUGCGGUCGCACUAGUGUGGAAUUCUCGGGUGUCAAGG
B3: ENSMUSG00000032194.203|Kank2 (ssRNA)
RNA: GGGAGUUCUACAGUCCGACGAUCGCUUCGAUAUCCGCAUGCUACUGCACCUUUCUCUAACUGGGGUUCCUUUCUGGCCCCAGGAUCUCAGUGUGGUUCGUGGGGGGAUUUUGUUGUUGUUUCUUUGUUUCUUUUCUUCAUAAAGAAGAAAAAGGAAACAACUUCUAGAUGUGCCUUGCGAUAGGGAGGACUUUGUCCUCUCAAGUCUCCCUGUCGUAUCCAGAUCACAGCUGAACCCACUGGGCCUUGGCGCCAAACCUCAGCAGGGCAGCAUUGAGACUCAUGGACUAAAGGAAAGUGUUCACUCUUGCGGUCGCACUAGUGUGGAAUUCUCGGGUGUCAAGG
B4: ENSMUSG00000043670.75|Diras1|97:102 (ssRNA)
RNA: GGGAGUUCUACAGUCCGACGAUCGCUUCGAUAUCCGCAUGCUAUUUGAUCCCUGUGGAUCUGAAAACAGGGACCUGGCUAAGGAACUGCUCAUCCCAGUCAGGCCCAGAGAGGUUACCUUGCCUCUCCAUCUCUGUCCCACACACCCCAGCCAUGCCCACUGUCCCUGUCCCUCACAUUCUAUCACUGUGACCUCUGGGGAGUGCCCAUUGACCUCAUCUUCCUUCACUAAUAUCUUAUUUCUUUCACCUGAUCCUGUCCUUUCCCCGUGACCUCUGACCUGUGGCCUUCCCUGGGUCCAGAACUCUUGCGGUCGCACUAGUGUGGAAUUCUCGGGUGUCAAGG
B5: ENSMUSG00000061578.22|Ksr2|4:9;112:122;211:217;222:226 (ssRNA)
RNA: GGGAGUUCUACAGUCCGACGAUCGCUUCGAUAUCCGCAUGCUAACCACACACAUGACGUCACAGAGGCUGUCCACACCUUCGACUUGUACCCCGUUACUCAGGCACGAUCAGGGACCACUCAACUAGGACCAAACUGGGCCAGAGAGGGUCCCAACACACCACACAAGGAGCCACAGACUGAGCACACCACCUCGGACUGUGGAGACCAAGACACAUGCCCAGUGGGCAGACUCAGACUCACACGCUGGACCACACACACCGCAACACACUACACAUGGACAGGGCCAACUGCUAUCCUUCUGCUCUUGCGGUCGCACUAGUGUGGAAUUCUCGGGUGUCAAGG
B6: ENSMUSG00000031028.295|Tub (ssRNA)
RNA: GGGAGUUCUACAGUCCGACGAUCGCUUCGAUAUCCGCAUGCUAUCCCAGGUUGGACACUCGACGAAAGGCACACCUGCUGCAGCAGGUUCUGACACACCUGAGCCAUACAUUGCCAUCAGAGAACCCUCAGCGAGGUAGCCUUUGUUUACAGUCUAGUUUCUAGAGGGCAGUAGGACUUCCAUGCUGGGGCUGGCCUAUCUCCUGAUGAAAGAUUACAGUGCCAUCUCCUUCCCAUAGUUCUGUGUCUGCCCUCCCUCCCUGACUUUAUAGGGAGAAAUCUCCUGACAUUAGAGGUGAUAGAACUCUUGCGGUCGCACUAGUGUGGAAUUCUCGGGUGUCAAGG
B7: ENSMUSG00000031028.549|Tub (ssRNA)
RNA: GGGAGUUCUACAGUCCGACGAUCGCUUCGAUAUCCGCAUGCUAAUAGAUGGACAGCCUGGUUUCCCUUCUCAGCAGUCCUGGCCUCCCCUUCUCUGUAUUCCUUGCCCCAGCUACGAUAUCCUCAUGGGAUUUCAGGAUGCCAGGUGCCAUCAAAGCAUGCUUUUUUGUGGUGCCUAGCACUGUGACUGGGGCCCAACUGCCCUGCAGAGUUGGGACCUUGCACUGCCCUAGACCCUGGCUUUAGAUCUGCUUCAGUCUCCAGAACAGGCUAUGGGAUAGAUUUUUCUUUCAGUUUAUGGCCACUCUUGCGGUCGCACUAGUGUGGAAUUCUCGGGUGUCAAGG
B8: ENSMUSG00000061578.336|Ksr2 (ssRNA)
RNA: GGGAGUUCUACAGUCCGACGAUCGCUUCGAUAUCCGCAUGCUAGGAGUGACCAGUCACCUGCCUCCCAGGGUUCUGCCUUGCCCUUAAGCUAGGGUCCUUCAAGCAUCCACAGACUUAGAGUGUGGUGGUAACAUGCUUGUAAUCCUGGCACUCUGGAGGCUGAGGCAGGAGGAUAACAAGUCUAGACUAUAUAUGAUUUCUGAGGGUCUGUUAGUGAAUAAGUACCUGGAUGACAUGGGACAAGUCCCAGCCUUCCCUGCUCCUGCGCUGCUCUUCCUCUUAUGGGAUAGGGUCUAGGUCAACUCUUGCGGUCGCACUAGUGUGGAAUUCUCGGGUGUCAAGG
B9: ENSMUSG00000061578.503|Ksr2 (ssRNA)
RNA: GGGAGUUCUACAGUCCGACGAUCGCUUCGAUAUCCGCAUGCUAGGGAUUAAAGGUGUGUACCACCAUUGCAAUCUUGAACUCUUGACCAAUAGAAAUCCUAGACUAGUGUUGCUAGGCAACUGACUGUAUUCAGGACACCCAGGGUGGGAGGUGGAUGGAGCUCUUGCCUAACACACACCAAGCCCCAAGUUCCAUCCCCAGUCCCACACAAACCAGAUAUGAUGGUGUGUGCCUAUGUCCCCCACACACGAGAGAGCUGGAGGCAGGAGGAUCAGAAGUUCAGGGCCAUCCUUAAUCAUACACUCUUGCGGUCGCACUAGUGUGGAAUUCUCGGGUGUCAAGG
B10: ENSMUSG00000031028.294|Tub|205:209 (ssRNA)
RNA: GGGAGUUCUACAGUCCGACGAUCGCUUCGAUAUCCGCAUGCUAUAGAUUUCCCAGGUUGGACACUCGACGAAAGGCACACCUGCUGCAGCAGGUUCUGACACACCUGAGCCAUACAUUGCCAUCAGAGAACCCUCAGCGAGGUAGCCUUUGUUUACAGUCUAGUUUCUAGAGGGCAGUAGGACUUCCAUGCUGGGGCUGGCCUAUCUCCUGAUGAAAGAUUACAGUGCCAUCUCCUUCCCAUAGUUCACACACUGCCCUCCCUCCCUGACUUUAUAGGGAGAAAUCUCCUGACAUUAGAGGUGCUCUUGCGGUCGCACUAGUGUGGAAUUCUCGGGUGUCAAGG
B11: ENSMUSG00000032194.156|Kank2|226:232 (ssRNA)
RNA: GGGAGUUCUACAGUCCGACGAUCGCUUCGAUAUCCGCAUGCUAAAAAAAGAAAAAAGGCCAUUCCGGAGUGACUCCCAGCAUCACAGCCCAGAACCUCCUCCUCAAAGGAGAGUAAACAGAGACUGUGAUACUGACCAAGUACAGGCGCUCGCUAUGAAGCCCAUAUGUUCCUGAUUAAGAGCUGGCUGGCCUCAGAGCACUCCCAGAACUAGCUUAAAGUGACAGGCUUUGCUGAAAUCCAAAGGGACAAAAGAGUAGUUUUAUGUUACACACAUUGUUUUUAAUGCCCUGGAGCUCCUGCUCUCUUGCGGUCGCACUAGUGUGGAAUUCUCGGGUGUCAAGG
B12: ENSMUSG00000061578.741|Ksr2 (ssRNA)
RNA: GGGAGUUCUACAGUCCGACGAUCGCUUCGAUAUCCGCAUGCUAUUUAAAUACCUGCUGCAGGCCUCCCAUCUCUGGCUCUUUGUUUCCACUCUGGCCCAAGUUUGAGUCUCCAUAUGGGCCCUUCCUGUCCUCAUGCCCUGCCUGUCUUCAUUCCACCCAUCCACCCUCCUAAGGAUUGGUCUUGUUCCGAGAGUGAUCCUGGUAACGCCAAGCCUCCCUCUGCCCCUGUGUUGGCUUCUGUGACGGACUACCACACACCAAGAGGUUUUUCACAGUGAAGAUGUAUGCUCUCACCAUCCUACCUCUUGCGGUCGCACUAGUGUGGAAUUCUCGGGUGUCAAGG
B13: ENSMUSG00000061578.701|Ksr2|49:53 (ssRNA)
RNA: GGGAGUUCUACAGUCCGACGAUCGCUUCGAUAUCCGCAUGCUAUACUCCCAGAUCUGGGGUGAUCUCUUGAGGUGCCUUCCUGUAGUCUCUACACACAUCUUCUUCUAAGACCACUAAUAACACCGCCUUUCUCCUUGAUCCGGGCCUCAGACCUCUUCAGAGAUUCUUUCUCUGAAUGUACGUGGGGGACUCCAACAGAUGUUGGGAGAAGACUCAAUAUGAGCAUACGGGGUCAUUGUUCAAUCCUGUAUCAAGACCUUGGAGUUGUCUAAGGCUGUGGGUUUUAAAUACCUGCUGCAGGCCUCUUGCGGUCGCACUAGUGUGGAAUUCUCGGGUGUCAAGG

target: TDP-43 (Homo sapiens, UniProt Q13148 1-414); assay: RNA Bind-n-Seq with designed 260-mer pool; 25 mM Tris-HCl, 150 mM KCl, 3 mM MgCl2, BSA (printed 500 mg/mL), 20 units/mL SUPERase IN; pH not stated; 500 nM RNA pool, 1 h, 4 C; TDP-43 5, 50, 500 nM; high values mean tight binding; settings: protein: recombinant; tags: SBP (GST cleaved off with PreScission; pGEX-GST-SBP)
In short: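 For each oligo, R gives binding as its mapped-read-normalized abundance after pulldown divided by its abundance in input. Bead-captured SBP-tagged TDP-43 (5, 50 or 500 nM) was incubated with 500 nM of an in vitro-transcribed 260-nt 3′ UTR oligo pool for 1 h at 4 °C in 25 mM Tris-HCl, 150 mM KCl, 3 mM MgCl2, BSA and SUPERase IN on streptavidin beads. Washed, biotin-eluted RNA was reverse transcribed, PCR-amplified and sequenced.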

Chain of TDP-43 (Q13148 whole entry): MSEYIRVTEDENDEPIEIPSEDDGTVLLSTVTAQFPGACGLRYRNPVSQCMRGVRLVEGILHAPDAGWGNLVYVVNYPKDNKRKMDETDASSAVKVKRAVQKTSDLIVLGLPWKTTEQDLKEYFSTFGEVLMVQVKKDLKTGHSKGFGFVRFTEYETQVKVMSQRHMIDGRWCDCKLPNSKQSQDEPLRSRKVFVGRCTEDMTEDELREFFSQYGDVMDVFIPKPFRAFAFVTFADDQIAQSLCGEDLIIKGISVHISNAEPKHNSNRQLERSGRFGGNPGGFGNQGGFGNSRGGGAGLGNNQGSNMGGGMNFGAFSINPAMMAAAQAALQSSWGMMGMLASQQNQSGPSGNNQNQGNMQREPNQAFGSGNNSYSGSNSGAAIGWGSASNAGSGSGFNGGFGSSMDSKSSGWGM

| Binder | binding signal |
| --- | --- |
| B1 | 1.29 R (bound/input frequency ratio) |
| B2 | 0.248 R (bound/input frequency ratio) |
| B3 | 0.26 R (bound/input frequency ratio) |
| B4 | 2.78 R (bound/input frequency ratio) |
| B5 | 1.84 R (bound/input frequency ratio) |
| B6 | 0.563 R (bound/input frequency ratio) |
| B7 | 0.419 R (bound/input frequency ratio) |
| B8 | 0.934 R (bound/input frequency ratio) |
| B9 | 1.74 R (bound/input frequency ratio) |
| B10 | 0.471 R (bound/input frequency ratio) |
| B11 | 0.257 R (bound/input frequency ratio) |
| B12 | 2.01 R (bound/input frequency ratio) |
| B13 | 0.26 R (bound/input frequency ratio) |
